Experimental data from the supplement of paper PMC3545927.
Some of the results follow. The true hit rate is not given.

Target: furin, P09958
Assay: furin cleavage Z-score vs untreated control; higher = more cleavage, active = 3.5 or more, inactive = 1 or less, 8 variable residues between constant flanks
Method in brief: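 Purified furin digested bead-held 8-mer peptide–cDNA fusions at 1:10 enzyme:substrate in 0.01 ml of 50 mM HEPES pH 7.5 with CaCl2 and NaCl for 7.5, 15 or 30 min. The cleavage Z-score compares sequencing counts of released DNA with furin-free reactions on a log scale, with lowess adjustment and median absolute deviation scaling.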

Chain of furin, P09958 (P09958 whole entry): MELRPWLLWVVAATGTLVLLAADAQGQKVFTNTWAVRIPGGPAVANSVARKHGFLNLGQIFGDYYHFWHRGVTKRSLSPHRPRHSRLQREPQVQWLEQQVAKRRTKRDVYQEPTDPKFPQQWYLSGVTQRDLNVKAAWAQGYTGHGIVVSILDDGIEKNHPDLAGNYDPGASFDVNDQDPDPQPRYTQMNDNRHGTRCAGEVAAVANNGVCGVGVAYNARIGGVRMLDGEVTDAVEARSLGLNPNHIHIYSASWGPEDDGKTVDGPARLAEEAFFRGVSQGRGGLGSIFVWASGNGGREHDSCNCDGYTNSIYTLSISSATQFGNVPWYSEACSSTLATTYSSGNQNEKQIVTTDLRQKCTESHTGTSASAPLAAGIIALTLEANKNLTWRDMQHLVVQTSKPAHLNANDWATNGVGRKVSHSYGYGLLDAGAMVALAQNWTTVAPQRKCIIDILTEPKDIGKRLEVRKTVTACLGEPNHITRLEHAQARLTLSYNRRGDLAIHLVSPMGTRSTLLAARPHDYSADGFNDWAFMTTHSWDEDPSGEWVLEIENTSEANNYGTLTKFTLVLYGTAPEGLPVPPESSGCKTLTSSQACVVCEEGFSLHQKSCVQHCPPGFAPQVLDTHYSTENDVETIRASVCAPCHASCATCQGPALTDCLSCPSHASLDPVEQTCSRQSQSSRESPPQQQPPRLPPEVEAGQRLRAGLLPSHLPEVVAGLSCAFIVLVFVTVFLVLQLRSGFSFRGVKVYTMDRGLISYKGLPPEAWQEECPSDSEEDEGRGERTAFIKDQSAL

With CALLLFAGVDAGNASASA [HC348] the “furin cleavage Z-score” value (7.5 min) was -0.657 (inactive), the “furin cleavage Z-score” value (15 min) was -0.224 (inactive) and the “furin cleavage Z-score” value (30 min) was -1.23 (inactive).

CALLTRIPGFAGNASASA [FS-3146] was tested, and the “furin cleavage Z-score” value (7.5 min) was -0.34 (inactive), the “furin cleavage Z-score” value (15 min) was 0.0643 (inactive) and the “furin cleavage Z-score” value (30 min) was -0.495 (inactive).

In the case of CAKVHRQRRDAGNASASA [FS-48], the “furin cleavage Z-score” value (7.5 min) is reported as 6.48 (active), the “furin cleavage Z-score” value (15 min) is reported as 5.35 (active) and the “furin cleavage Z-score” value (30 min) is reported as 4.45 (active).

CARPERGARGAGNASASA [FS-2737] was tested, and the “furin cleavage Z-score” value (7.5 min) was -0.85 (inactive), the “furin cleavage Z-score” value (15 min) was 0.79 (inactive) and the “furin cleavage Z-score” value (30 min) was 0.188 (inactive).

For CARPERKRRDAGNASASA [FS-1066], the “furin cleavage Z-score” value (7.5 min) was 14.3 (active), the “furin cleavage Z-score” value (15 min) was 14.2 (active) and the “furin cleavage Z-score” value (30 min) was 10.6 (active).

For CARPVRDCDDAGNASASA [FS-3028], the “furin cleavage Z-score” value (7.5 min) was 0.136 (inactive), the “furin cleavage Z-score” value (15 min) was 1.92 and the “furin cleavage Z-score” value (30 min) was 1.99.

In the case of CAEVDVQARDAGNASASA [FS-1628], the “furin cleavage Z-score” value (7.5 min) is reported as -1.25 (inactive), the “furin cleavage Z-score” value (15 min) is reported as 0.00773 (inactive) and the “furin cleavage Z-score” value (30 min) is reported as -1.04 (inactive).

With CARPERGPRGAGNASASA [FS-1264] the “furin cleavage Z-score” value (7.5 min) was 1.01, the “furin cleavage Z-score” value (15 min) was 0.671 (inactive) and the “furin cleavage Z-score” value (30 min) was 1.51.

With CALLTRARRDAGNASASA [FS-1362] the “furin cleavage Z-score” value (7.5 min) was 10.7 (active), the “furin cleavage Z-score” value (15 min) was 11.2 (active) and the “furin cleavage Z-score” value (30 min) was 8.73 (active).

With CARPMRPVGHAGNASASA [FS-2739] the “furin cleavage Z-score” value (7.5 min) was -0.34 (inactive), the “furin cleavage Z-score” value (15 min) was -0.708 (inactive) and the “furin cleavage Z-score” value (30 min) was 1.89.

CARPERYRRHAGNASASA [FS-491] was tested, and the “furin cleavage Z-score” value (7.5 min) was 12.7 (active), the “furin cleavage Z-score” value (15 min) was 14.8 (active) and the “furin cleavage Z-score” value (30 min) was 11.1 (active).

In the case of CATTPCSGEWAGNASASA [HC1912], the “furin cleavage Z-score” value (7.5 min) is reported as -1.69 (inactive), the “furin cleavage Z-score” value (15 min) is reported as -0.859 (inactive) and the “furin cleavage Z-score” value (30 min) is reported as 0.0519 (inactive).

For CAMVCCSMSYAGNASASA [HC1986], the “furin cleavage Z-score” value (7.5 min) was 0.714 (inactive), the “furin cleavage Z-score” value (15 min) was 1.46 and the “furin cleavage Z-score” value (30 min) was 0.242 (inactive).

In the case of CAIICDECHSAGNASASA [HC817], the “furin cleavage Z-score” value (7.5 min) is reported as -0.464 (inactive), the “furin cleavage Z-score” value (15 min) is reported as -1.69 (inactive) and the “furin cleavage Z-score” value (30 min) is reported as -0.782 (inactive).

With CAKSRRARRDAGNASASA [FS-1597] the “furin cleavage Z-score” value (7.5 min) was 7.96 (active), the “furin cleavage Z-score” value (15 min) was 9.22 (active) and the “furin cleavage Z-score” value (30 min) was 7.04 (active).

With CAKDSRCDRDAGNASASA [FS-544] the “furin cleavage Z-score” value (7.5 min) was -1.48 (inactive), the “furin cleavage Z-score” value (15 min) was -1.29 (inactive) and the “furin cleavage Z-score” value (30 min) was 0.34 (inactive).

With CARPDRPVLKAGNASASA [FS-2436] the “furin cleavage Z-score” value (7.5 min) was -0.645 (inactive), the “furin cleavage Z-score” value (15 min) was -0.376 (inactive) and the “furin cleavage Z-score” value (30 min) was -0.377 (inactive).

CAQLAAPGAAAGNASASA [HC1070] was tested, and the “furin cleavage Z-score” value (7.5 min) was -0.00694 (inactive), the “furin cleavage Z-score” value (15 min) was -2.1 (inactive) and the “furin cleavage Z-score” value (30 min) was -1.59 (inactive).

CAALDTEVAAAGNASASA [HC565] was tested, and the “furin cleavage Z-score” value (7.5 min) was 1.05, the “furin cleavage Z-score” value (15 min) was 0.0294 (inactive) and the “furin cleavage Z-score” value (30 min) was -0.123 (inactive).

In the case of CARKFRDLLKAGNASASA [FS-1724], the “furin cleavage Z-score” value (7.5 min) is reported as -0.828 (inactive), the “furin cleavage Z-score” value (15 min) is reported as -1.86 (inactive) and the “furin cleavage Z-score” value (30 min) is reported as 0.751 (inactive).

CARMAREVAAAGNASASA [FS-1909] was tested, and the “furin cleavage Z-score” value (7.5 min) was 6.15 (active), the “furin cleavage Z-score” value (15 min) was 4.78 (active) and the “furin cleavage Z-score” value (30 min) was 6.63 (active).

For CARMARNVLKAGNASASA [FS-2281], the “furin cleavage Z-score” value (7.5 min) was 2.27, the “furin cleavage Z-score” value (15 min) was 2.22 and the “furin cleavage Z-score” value (30 min) was 4.88 (active).

CAEPVTSTWVAGNASASA [HC2179] was tested, and the “furin cleavage Z-score” value (7.5 min) was 1.29, the “furin cleavage Z-score” value (15 min) was -0.789 (inactive) and the “furin cleavage Z-score” value (30 min) was 0.354 (inactive).

CARFARYYRDAGNASASA [FS-373] was tested, and the “furin cleavage Z-score” value (7.5 min) was 4.68 (active), the “furin cleavage Z-score” value (15 min) was 4.65 (active) and the “furin cleavage Z-score” value (30 min) was 5.39 (active).

For CARKKREIRSAGNASASA [FS-2962], the “furin cleavage Z-score” value (7.5 min) was 14.3 (active), the “furin cleavage Z-score” value (15 min) was 12.6 (active) and the “furin cleavage Z-score” value (30 min) was 10.5 (active).

CASSNRLARFAGNASASA [FS-1284] was tested, and the “furin cleavage Z-score” value (7.5 min) was 3.54 (active), the “furin cleavage Z-score” value (15 min) was 4.58 (active) and the “furin cleavage Z-score” value (30 min) was 6.02 (active).

CARKKKGKADAGNASASA [FS-2690] was tested, and the “furin cleavage Z-score” value (7.5 min) was 0.358 (inactive), the “furin cleavage Z-score” value (15 min) was -1.8 (inactive) and the “furin cleavage Z-score” value (30 min) was -1.17 (inactive).

With CARKKRGYRDAGNASASA [FS-1856] the “furin cleavage Z-score” value (7.5 min) was 10.5 (active), the “furin cleavage Z-score” value (15 min) was 11.2 (active) and the “furin cleavage Z-score” value (30 min) was 8.83 (active).
